Data on eleven molecules can be found in PubChem BioAssay (NCATS).

Where “and” joins values, the source holds several entries; their conditions need not be identical. Equal entries are not always repeated. Values without a mark were called inactive. Results filed as inconclusive are left out. Calls of active or inactive are those of the source. Unless noted, calls follow the shape of the dose curve; as a rule, active = well fitted curve in the direction sought with a large enough effect; inconclusive = small, poorly fitted or top-dose-only effect, or another doubt; inactive = no such curve, though single readings can be large; an effect the other way counts as inactive or inconclusive.

The nature of assay [1]: Cell Viability - SH-SY5Y (AID 544).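 Also: cells exposed to compound for 40 hours; nearly all actives have a fitted effect of over 55% in size.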 Also: potency is read from the fitted curve at half-maximal effect.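 As to viability change, negative = cytotoxic: 0% = DMSO alone and -100% = 100 µM tamoxifen.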 Conditions: SH-SY5Y neuroblastoma cell viability; viability change, negative = cytotoxic: at 92.2 µM (top of the series). An outline of the steps: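 Cytotoxicity is scored as a concentration-dependent fall in intracellular ATP in human SH-SY5Y cells treated 40 hr in complete culture medium. Potency is expressed as AC50 from a Hill equation fit.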

The nature of assay [2]: Cell Viability - Renal Proximal Tubule (AID 545).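 Also: cells exposed to compound for 40 hours; 0% = DMSO only and -100% = 100 µM tamoxifen; nearly all actives have a fitted effect of over 40% in size.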 An outline of the steps:
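Rat kidney proximal tubule cells, freshly isolated; 1000 cells/well, 5 hr settle, compound 40 hr 37 °C. CellTiter-Glo 20 min RT, luminescence read. AC50 by standard Hill fit.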

Assay [3] can be described thus: Cell Viability - LYMP1-003 - Assay at 40 hr (AID 964). Also: % is scaled to controls: 0 for no effect and ±100 for the full control effect; nearly all actives have a fitted effect of over 60% in size. In short, it runs like this:
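This qHTS cytotoxicity screen treats human lymphoblastoid cells (LYMP1-003) with compounds for 40 hr and quantifies cellular ATP via luciferase luminescence.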

Assay [4] is described as follows: Cell Viability - LYMP2-011 (AID 969). Also: nearly all actives have a fitted effect of over 60% in size. Also: potency is read from the fitted curve at half-maximal effect.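 As to viability change, negative = cytotoxic: 0% = DMSO only and full inhibition = 92 µM tetraoctylammonium bromide.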 An outline of the steps:
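Acute toxicity is scored as a concentration-dependent drop in intracellular ATP of a human lymphoblastoid line after 24 hr treatment. Values are AC50s modeled with the Hill equation.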

A short description of assay [5]: Cell Viability - LYMP2-010 (AID 981). Also: nearly all actives have a fitted effect of over 55% in size. Also: potency is read from the fitted curve at half-maximal effect. In short, it runs like this: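 Acute toxicity is scored as a concentration-dependent loss of cellular ATP in human lymphoblastoid cells after 24 hr compound exposure in complete medium. Tetraoctylammonium bromide is the positive control.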
A short description of assay [6]: Cell Viability - LYMP2-012 (AID 982).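 Also: cellular ATP by luciferase luminescence where a drop means cytotoxicity; cells exposed to compound for one day before reading; nearly all actives have a fitted effect of over 55% in size.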 Also: potency is read from the fitted curve at half-maximal effect.
Assay [7] addresses Peroxisome proliferator-activated receptor delta (Homo sapiens) (UniProt Q03181). Description: qHTS assay for small molecule agonists of peroxisome proliferator-activated receptor delta signaling (AID 588534; calls by dose curve;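 also: 0% = DMSO basal wells and 100% = positive control agonist at 10 µM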). An outline of the steps: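 Reporter cells were plated and held 5 hrs at 37 C before compounds were added. After 18 hrs at 37 C, CCF4 dye was loaded for 2 hrs at RT and fluorescence measured.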

For assay [8], the target named is Thyroid hormone receptor beta (Homo sapiens) (UniProt P10828). Description: qHTS assay for small molecule antagonists of thyroid hormone receptor beta signaling (AID 588547; active = well fitted inhibition curve with a large enough effect in the signal ratio, with a control signal flat, not every such curve was filed as active; the % refers to the signal ratio;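 also: cells stimulated with 0.4 nM T3 agonist during compound exposure; % is scaled to controls: 0 for no effect and ±100 for the full control effect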). Conditions: TR-UAS-bla HEK293, beta-lactamase ratio, antagonist mode, 18 h. An outline of the steps: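 TR-UAS-bla GripTite HEK293 cells in 2% charcoal/dextran FBS medium; compounds 0.59 nM to 92 uM with T3 at 0.4nM final, 18 h at 37 C. Beta-lactamase read by CCF4 fluorescence (460/530 nm); Hill fits gave IC50 and efficacy.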
Sequence of Thyroid hormone receptor beta (Homo sapiens) (P10828 whole entry, looked up): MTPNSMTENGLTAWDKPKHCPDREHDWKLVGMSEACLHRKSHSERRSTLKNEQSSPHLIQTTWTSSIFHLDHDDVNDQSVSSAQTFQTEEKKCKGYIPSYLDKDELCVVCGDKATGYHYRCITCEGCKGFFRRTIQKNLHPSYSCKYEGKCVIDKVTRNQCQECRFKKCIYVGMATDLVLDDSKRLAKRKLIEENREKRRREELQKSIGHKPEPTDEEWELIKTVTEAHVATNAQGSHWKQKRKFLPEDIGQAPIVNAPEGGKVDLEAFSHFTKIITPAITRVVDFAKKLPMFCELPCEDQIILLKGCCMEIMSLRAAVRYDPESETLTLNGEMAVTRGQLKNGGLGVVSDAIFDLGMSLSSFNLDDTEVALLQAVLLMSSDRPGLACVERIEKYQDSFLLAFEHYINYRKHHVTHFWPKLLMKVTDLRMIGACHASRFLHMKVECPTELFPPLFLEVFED
(qHTS replaces the single test concentration by a dilution series.)

Assay [9] in a line: qHTS assay for small molecule disruptors of the mitochondrial membrane potential - 1 hr assay (AID 651754; calls by dose curve; also: nearly all actives have a fitted effect of over 35% in size; also: potency is read from the fitted curve at half-maximal effect). In short, it runs like this:
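Steps: seed HepG2 cells and let attach overnight; pin-transfer compound or vehicle; incubate 1 hr at 37C; add Mito-MPS dye for 30 min; read two-channel fluorescence for monomer and aggregate forms.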

The nature of assay [10]: qHTS assay for environmental chemicals that activate the Aryl hydrocarbon Receptor (AhR) signaling pathway (AID 651777). Also: nearly all actives have a fitted effect of over 15% in size. Also: potency is read from the fitted curve at half-maximal effect. As to activation: % of control where 0% means no effect. Conditions: 1A2-DRE human hepatoma cells, luciferase, 24 h; activation: hits give high values. An outline of the steps: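 Quantitative HTS in stably transfected human liver-derived cells whose luciferase gene sits downstream of the CYP1A2 promoter and dioxin response element. After 24 hr exposure at 37 C, One-Glo luminescence was measured.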

Assay [11] is described as follows: qHTS assay for small molecule antagonists of the retinoid-related orphan receptor gamma (ROR-gamma) signaling pathway - cell viability counter screen (AID 720652; active = well fitted curve in the direction sought with a large enough effect in the repeat runs; an effect the other way counts as inactive or inconclusive;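 also: CHO reporter cells with doxycycline-induced ROR-gamma expression; compound exposure lasted 16 hr before ATP read; % is scaled to controls: 0 for no effect and ±100 for the full control effect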). An outline of the steps:
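Cytotoxicity is quantified via intracellular ATP (CellTiter-Glo luminescence) in doxycycline-induced CHO ROR response element-luciferase reporter cells treated with compound for 16 hr at 37 C, 5% CO2.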

The target in assay [12] is Nuclear receptor subfamily 1 group I member 2 (Rattus norvegicus) (UniProt Q9R1A7). Description: qHTS assay for small molecule activators of the rat pregnane X receptor (rPXR) signaling pathway (AID 651751; call rule not given here; also: 0% is about no effect). To be noted: rPXR reporter cells, luciferase (One-Glo), 24 h.
Sequence of Nuclear receptor subfamily 1 group I member 2 (Rattus norvegicus) (Q9R1A7 whole entry, looked up): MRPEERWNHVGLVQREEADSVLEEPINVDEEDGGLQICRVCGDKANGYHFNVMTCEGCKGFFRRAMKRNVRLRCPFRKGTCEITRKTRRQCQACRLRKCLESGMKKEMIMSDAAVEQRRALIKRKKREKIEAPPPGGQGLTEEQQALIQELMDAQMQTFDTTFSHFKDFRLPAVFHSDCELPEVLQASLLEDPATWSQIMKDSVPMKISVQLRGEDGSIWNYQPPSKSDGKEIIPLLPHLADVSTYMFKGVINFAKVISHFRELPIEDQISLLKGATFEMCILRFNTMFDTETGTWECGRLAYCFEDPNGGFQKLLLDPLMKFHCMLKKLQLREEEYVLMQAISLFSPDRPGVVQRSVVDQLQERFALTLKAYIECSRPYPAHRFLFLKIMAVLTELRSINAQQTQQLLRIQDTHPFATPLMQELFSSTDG
Assay [13] can be described thus: qHTS assay for small molecule activators of the human pregnane X receptor (PXR) signaling pathway (AID 720659; call rule not given here; also: 0% is about no effect).
Assay [14] in a line: Cell Viability - Mesenchymal (AID 546).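 Also: cells exposed to compound for 40 hours before reading.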 Also: potency is read from the fitted curve at half-maximal effect. In short, it runs like this: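 Human kidney mesenchymal cells from normal renal glomeruli, 1000 cells/well, rested 5 hr at 37 °C, then treated 40 hr at 37 °C in complete medium. Cellular ATP read by CellTiter-Glo luminescence; AC50 from Hill-equation fits.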
Assay [15] is described as follows: Cell Viability - LYMP2-002 (AID 977).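 Also: compound exposure lasted 24 h at 37 °C; plate controls were DMSO only for no effect and 92 µM tetraoctylammonium bromide for full effect.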 In short, it runs like this: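 Human lymphoblastoid LYMP2-002 cells, 2500 per well, exposed to compounds for 24 h at 37 C in complete medium; viability read as intracellular ATP by CellTiter-Glo luminescence, AC50 from Hill fits.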
The target of assay [16] is Thyroid hormone receptor beta (Homo sapiens) (UniProt P10828). Description: qHTS assay for small molecule agonists of thyroid hormone receptor beta signaling (AID 588545; calls by dose curve; also: potency is read from the fitted curve at half-maximal effect). An outline of the steps:
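Agonist-mode beta-lactamase reporter assay, HEK 293 cells, 2% charcoal/dextran FBS; cells plated 4 hrs, compound 18 hrs at 37 C, CCF4 2 hrs RT. Normalized to 10 nM T3 (100%) and DMSO (0%); Hill fit gives EC50, efficacy.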

A short description of assay [17]: qHTS assay for small molecule agonists of the antioxidant response element (ARE) signaling pathway measured by Nrf2-dependant transcriptional activity (AID 720636; active = well fitted curve in the direction sought with a large enough effect in the repeat runs; an effect the other way counts as inactive or inconclusive; also: % of control where 0% means no effect). In short, it runs like this:
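Quantitative HTS format in HepG2 cells stably expressing an ARE-luciferase reporter; 16 hr compound treatment at 37 C, luciferase signal detected with ONE-Glo.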

Assay [18] is described as follows: Cell Viability - HUV-EC-C (AID 542).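 Also: cells exposed to compound for 40 hours; % is scaled to controls: 0 for no effect and ±100 for the full control effect; nearly all actives have a fitted effect of over 35% in size.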 In short, it runs like this:
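Decrease in cellular ATP, quantified by luciferase luminescence, reflects toxicity in normal human vascular endothelial HUV-EC-C cells given compound for 40 hr in complete culture medium. Values are AC50s from concentration-response curves.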

Assay [19] has as its target Retinoic acid receptor RXR-alpha (Homo sapiens) (UniProt P19793). Description: qHTS assay for small molecule agonists of retinoid X receptor alpha signaling (AID 588544; calls by dose curve;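 also: 0% = DMSO basal wells and 100% = reference agonist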).
The target is the same in assay [20]. Nature of the assay: qHTS assay for small molecule antagonists of retinoid X receptor alpha signaling (AID 588546; active = well fitted inhibition curve with a large enough effect in the signal ratio, with a control signal flat, not every such curve was filed as active; the % refers to the signal ratio;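 also: cells stimulated with 9-cis-retinoic acid as agonist; % is scaled to controls: 0 for no effect and ±100 for the full control effect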). To be noted: HEK293T RXRa-UAS-bla, beta-lactamase ratio, antagonist mode. In short, it runs like this: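 Beta-lactamase reporter inhibition, read as CCF4 fluorescence ratio (ex 405, em 460/530 nm) after 2 h at RT. HEK293T UAS-bla cells, 2500/well, were stimulated with 9-cis-RA at 500 or 100 nM final alongside test compound for 18 h at 37 C.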

Sequence of Retinoic acid receptor RXR-alpha (Homo sapiens) (P19793 whole entry, looked up): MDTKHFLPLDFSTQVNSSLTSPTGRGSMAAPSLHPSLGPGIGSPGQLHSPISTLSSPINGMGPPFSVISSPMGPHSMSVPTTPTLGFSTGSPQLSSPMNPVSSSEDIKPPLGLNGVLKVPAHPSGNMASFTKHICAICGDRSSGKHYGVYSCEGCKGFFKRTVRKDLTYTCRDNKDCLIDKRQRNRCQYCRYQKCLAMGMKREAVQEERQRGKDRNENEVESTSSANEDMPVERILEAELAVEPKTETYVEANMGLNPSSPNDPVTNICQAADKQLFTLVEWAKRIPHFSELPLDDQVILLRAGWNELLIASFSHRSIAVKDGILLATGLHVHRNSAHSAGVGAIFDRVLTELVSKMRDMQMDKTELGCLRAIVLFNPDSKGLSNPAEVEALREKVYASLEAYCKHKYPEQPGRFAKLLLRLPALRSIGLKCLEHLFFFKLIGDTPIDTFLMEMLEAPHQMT
Sequence of Peroxisome proliferator-activated receptor delta (Homo sapiens) (Q03181 whole entry, looked up): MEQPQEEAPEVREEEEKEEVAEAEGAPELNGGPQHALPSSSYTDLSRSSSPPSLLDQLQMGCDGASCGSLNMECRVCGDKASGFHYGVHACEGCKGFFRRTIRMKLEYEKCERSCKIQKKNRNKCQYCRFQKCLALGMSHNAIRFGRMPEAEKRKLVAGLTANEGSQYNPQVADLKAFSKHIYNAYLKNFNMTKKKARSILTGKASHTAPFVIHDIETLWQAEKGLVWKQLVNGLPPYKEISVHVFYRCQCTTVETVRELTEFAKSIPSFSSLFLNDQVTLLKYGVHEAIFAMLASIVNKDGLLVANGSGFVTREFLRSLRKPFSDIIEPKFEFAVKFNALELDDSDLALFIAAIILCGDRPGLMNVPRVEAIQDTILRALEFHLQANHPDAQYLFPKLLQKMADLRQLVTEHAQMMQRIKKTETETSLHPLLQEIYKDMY

Take `N#C/C=C/C#N`: the Potency was 15.8 µM (active) in assay [1], 39.8 µM (active) in assay [4], 31.6 µM (active) in [5] and 20 µM (active) in assay [6]. The call in assay [2], in [7] and in assay [13] was inactive. The Potency result in assay [3], in [9] and in [11] was “inactive” each time. Moreover, the activity change % (negative = inhibition) in assay [8] was -13.1%. Besides, the activation in assay [10] was 5.04%. In assay [12], the max response was -4.77%.

As for `Oc1cc(Cl)c(Cl)c(Cl)c1Cl`, the Potency result in [14], in [15], in assay [5], in assay [16] and in [17] was “inactive” each time. Besides, in assay [12], the max response is -6.73%. For the same molecule, the result in [13] was inactive.

For the molecule `c1ccc2c(c1)-c1cccc3c1c-2cc1ccccc13`, the Potency in [10] is 10 µM (active).

With `CN(C)c1ccc(N=Nc2ccccc2)cc1`, the Potency result in assay [18], in assay [3], in assay [4], in [5], in assay [6] and in assay [16] was “inactive” throughout. For the same molecule, the Potency result in [11] is “inactive”. The outcome in assay [7] and in [19] was inactive. Moreover, in assay [20], the max response was -20.4%. Moreover, in assay [8], the activity change % (negative = inhibition) is -4.36%. Besides, the Potency in assay [10] is 44.7 µM (active).

Regarding `Oc1cc(Cl)c(Cl)c(Cl)c1`, the Potency result in assay [14], in assay [3] and in [17] was “inactive” each time. Further, the Potency in assay [9] is 33.5 µM (active). For the same molecule, in assay [12], the max response was -2.97%. Moreover, in assay [13], the outcome was inactive.

As for `Nc1ccc(-c2ccc(N)c(Cl)c2)cc1Cl`, the Potency in assay [1] is 12.6 µM (active); in [14], 31.6 µM (active); in [9], 42.2 µM (active); in assay [10], 44.7 µM (active). Besides, the Potency entry in [4], in assay [6] and in assay [16] was “inactive” throughout. Besides, the max response in assay [20] is -19% and -20.8%. The activity change % (negative = inhibition) in assay [8] is -10.6% and -0.523%.

`O=[N+]([O-])c1cccc(CCl)c1`: the molecule was classed as inactive in [2], in assay [19] and in [13]. Moreover, the Potency entry in assay [14], in [3], in [15], in assay [6], in assay [16] and in assay [9] was “inactive” in each case. Moreover, the Potency result in [17] was “inactive”. For the same molecule, the max response in assay [20] was -0.788%; in assay [12], -4.81%.

As to `Clc1ccc(C(c2ccccc2Cl)C(Cl)(Cl)Cl)cc1` (stereo not drawn), the Potency result in assay [18], in assay [14], in assay [3], in [4], in assay [15] and in assay [16] was “inactive” in each case. Also, the Potency entry in assay [17] is “inactive”. Moreover, the result in [7] was inactive. In addition, the max response in assay [20] was -26%. Also, in [10], the activation is -0.21% and -0.331%.

Regarding `[C-]1=CC=CC1.[C-]1=CC=CC1.[Cl-].[Cl-].[Ti+4]`, the Potency entry in assay [18], in assay [14] and in assay [16] was “inactive” throughout. Besides, in assay [1], the viability change, negative = cytotoxic is -81.6% (active). Besides, in assay [2], the result was inactive. Moreover, in [10], the activation was 0.145%.

As to `BrCC(Br)(Br)Br`, the Potency entry in assay [18], in assay [14], in [3], in assay [9] and in assay [17] was “inactive” throughout. Besides, the outcome in assay [2], in [7], in [19] and in assay [13] was inactive. Besides, the Potency in [4] was 39.8 µM (active); in [5] it was 12.6 µM (active); in assay [6], 12.6 µM (active). The max response in [20] was 23.1%; in assay [12] it was -4.89%. Besides, in [8], the activity change % (negative = inhibition) was -15.5%. The activation in assay [10] is 1.69%.

For `c1ccc2c(c1)ccc1cc3c(ccc4ccccc43)cc12`, the Potency in [16] is 39.8 µM (active).
